ASM inhibitor: human S-ASM enzyme inhibition; P17405; placental ASM, HMU-PC fluorogenic substrate, 60 min; Potency, µM (top dose mostly 57.5 µM), for inactives: top-dose activity change, negative = inhibition, usual class: inhibitors; 340,000 compounds, 0.006% hits; also: potency is read from the fitted curve at half-maximal effect
Target sequence (P17405 47-631 limits assumed): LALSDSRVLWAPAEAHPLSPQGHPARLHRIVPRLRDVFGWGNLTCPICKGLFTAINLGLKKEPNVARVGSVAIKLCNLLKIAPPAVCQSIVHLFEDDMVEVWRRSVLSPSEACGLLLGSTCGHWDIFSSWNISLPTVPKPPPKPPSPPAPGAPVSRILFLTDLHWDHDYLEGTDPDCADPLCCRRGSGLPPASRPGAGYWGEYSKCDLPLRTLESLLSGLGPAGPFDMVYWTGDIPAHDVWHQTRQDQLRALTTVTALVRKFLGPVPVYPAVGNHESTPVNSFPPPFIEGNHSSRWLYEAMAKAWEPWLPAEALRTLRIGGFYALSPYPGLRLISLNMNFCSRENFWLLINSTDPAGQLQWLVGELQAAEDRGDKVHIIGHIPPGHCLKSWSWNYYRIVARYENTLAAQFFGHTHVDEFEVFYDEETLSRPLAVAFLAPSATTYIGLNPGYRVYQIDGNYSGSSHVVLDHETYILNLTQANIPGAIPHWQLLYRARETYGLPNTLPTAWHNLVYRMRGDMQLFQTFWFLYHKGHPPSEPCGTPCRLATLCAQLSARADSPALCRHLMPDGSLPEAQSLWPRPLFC
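Fluorogenic HMU-PC substrate (9 uM final) is turned over by placental ASM in 60 min at 37 C after a 10 min compound preincubation. Reaction ended by alkaline stop (pH 10), with fluorescence read at 386/447 nm.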
DT40 TDP1 no CPT: qHTS for Inhibitors of human tyrosyl-DNA phosphodiesterase 1 (TDP1): qHTS in cells in absence of CPT | DT40 Tdp1-/- hTDP1 cells, no CPT, ATP luminescence, 48 h | Potency, µM (highest dose often 46.2 µM), for the others: at the top dose activity change, negative = growth inhibition, most hits filed as inhibitors | 420,000 compounds, 15% hits | AID 686978, 2013; also: potency is read from the fitted curve at half-maximal effect; % is scaled to controls: 0 for no effect and ±100 for the full control effect; nearly all actives have a fitted effect of over 55% in size
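Growth of hTDP1-complemented DT40 Tdp1-knockout cells is measured by ATP luminescence after at least 48 hr compound exposure at 37 °C, with DMSO substituting for the 20 nM CPT used in the parallel screen.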
HepG2 viability: counter-screen for TGF-b inhibitors: cytotoxicity in HepG2 cells | HepG2 CAGA-GFP viability, ATP luminescence, 18 h | Potency, µM (doses to about 46.1 µM), for inactives: at the highest dose activity change, negative = cytotoxicity, most hits filed as cytotoxic | 410,000 compounds, 0.76% hits | AID 588856; also: potency is read from the fitted curve at half-maximal effect
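CellTiter-Glo luminescence gave cytotoxicity after 18 hours at 37 degrees C. The cells were HepG2 CAGA-GFP in 1% FBS DMEM, stimulated with 500 pg/mL TGF-beta after compound addition. %Activity was normalised to no-cell wells (complete cell-killing) and DMSO (no toxicity), and curves were fitted and classified.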
TGFb SMAD3 inh: TGF-b pathway inhibition. HepG2 CAGA-GFP TGF-b/SMAD3 reporter, GFP fluorescence, 18 h; TGF-beta stimulated, 500 pg/mL final. Potency, µM (series often up to 46.1 µM), without a hit: at the top dose activity, negative = inhibition, actives largely listed as inhibitors. 410,000 compounds, 1.2% hits. AID 588855; also: potency is read from the fitted curve at half-maximal effect; % is scaled to controls: 0 for no effect and ±100 for the full control effect; nearly all actives have a fitted effect of over 65% in size
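GFP signal (ex488/em500-530) from TGF-beta-stimulated HEPG2 CAGA-GFP cells, 500 pg/mL final, 18 h at 37 degrees C in DMEM plus 1% FBS, normalized to unstimulated and DMSO-stimulated controls.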
IL-1B inflam inh: inflammasome signaling inhibition, IL-1 beta readout. 360,000 compounds, 4.7% hits. activity change, % at 57.5 µM. THP-1 LPS/ATP IL-1B secretion, AlphaLISA, 16 h; hits give low values. AID 743279; in the data active = activity change below about -50%; inconclusive = mostly about -30% to -49%; also: % is scaled to controls: 0 for no effect and ±100 for the full control effect
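THP-1 cells pretreated 1 hr with compounds (up to 57.5 uM final), then stimulated with LPS (250 ng/mL final) plus ATP (1.25 mM final); secreted IL-1B measured by AlphaLISA after 16 hr, decreased signal indicating inhibition.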
TDP1 cell CPT: growth inhibition of DT40 Tdp1-/-;hTDP1 cells with camptothecin (screen for TDP1 inhibitors) | chicken DT40 Tdp1-/-;hTDP1 cells + 20 nM CPT, ATP luminescence, 48 h | Potency, µM (series often up to 46.2 µM), for inactives: top-dose activity change, negative = growth inhibition, actives largely listed as inhibitors | 420,000 compounds, 12% hits | AID 686979; also: potency is read from the fitted curve at half-maximal effect; % is scaled to controls: 0 for no effect and ±100 for the full control effect; nearly all actives have a fitted effect of over 55% in size
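Chicken DT40 Tdp1-/- cells stably complemented with human TDP1 were seeded at 400 cells/well in medium containing 20 nM camptothecin, exposed to pin-transferred compounds, and grown at 37 °C for at least 48 hr. Viability was read as ATP luminescence.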
Active calls of the source: *; i = inactive; ? = inconclusive; . = no result given; [ ] = another dose, or the depositor's remark. Most compounds without a hit are left out; they make up all but 19% or so of the library. Unless noted, calls follow the shape of the dose curve; as a rule, active = well fitted curve in the direction sought with a large enough effect; inconclusive = small, poorly fitted or top-dose-only effect, or another doubt; inactive = no such curve, though single readings can be large; an effect the other way counts as inactive or inconclusive.

SMILES	ASM inhibitor	DT40 TDP1 no CPT	HepG2 viability	TGFb SMAD3 inh	IL-1B inflam inh	TDP1 cell CPT
O=C(COc1ccc2c(c1)C(=O)CC1(CCCCC1)O2)NCc1ccccn1	173%	?	-31%	?	21	?
COc1ccccc1Nc1nc(-c2cccnc2)cs1	-1%	?	-8%	10%	-95*	?
CC(C)(C)NC(=O)NC(=O)CSc1nncs1	0%	-4%	1%	16%	10	-1%
CCOc1cc(C(c2c(C)[nH][nH]c2=O)c2c(C)[nH][nH]c2=O)ccc1O	-1%	-8%	-2%	-5%	-63*	-19%
COC(=O)C1=C(C)NC(C)=C(C(=O)OC)C1c1ccc(-c2cccc(Cl)c2Cl)o1	3%	?	-15%	?	?	?
COc1cccc(C(O)c2nc(-c3ccc(Cl)cc3)cs2)c1 (stereo not drawn)	.	?	-41%	-22%	1	?
COc1cc(-c2nn3c(-c4cc(-c5ccccc5)n[nH]4)nnc3s2)cc(OC)c1OC	.	8.9µM*	-8%	-2%	.	16µM*
C/C(CCc1oc2ccccc2c1-c1ccc(C)o1)=N/O	5%	18µM*	-13%	24%	-17	?
O=C(Nc1cccc(Cl)c1Cl)c1ccccc1OCC(=O)N1CCOCC1	1%	?	8%	12%	4	-29%
O=C(O)c1ccccc1C(=O)Nc1ccc(S(=O)(=O)Nc2ccc(F)cc2)cc1	4%	-14%	-10%	-4%	-7	2%
COc1ccc2[nH]c3c(c2c1)CCN1C(=O)N([C@@H](C)C(=O)NC2CCCC2)C(=O)[C@]31C	1%	?	0%	-3%	-8	12µM*
Nc1c(C(=O)Nc2ccc(Cl)cc2)sc2nc(N3CCOCC3)c3c(c12)CCCC3	4%	15µM*	5%	-5%	0	?
Cc1ccn2c(Cc3ccccc3)c(-c3ccc(F)cc3)nc2c1	.	21µM*	-30%	?	-19	23µM*
NNC(=O)c1sc2nc(N3CCOCC3)c3c(c2c1N)CCCC3	i	?	-16%	?	-12	-29%
CCCCC1=NN(C(=O)c2cccnc2)C(O)(C(F)(F)F)C1 (stereo not drawn)	6%	1µM*	-4%	-17%	23	1.5µM*
Cc1ccc(-c2noc(-c3ccc(N4CCCCC4)c([N+](=O)[O-])c3)n2)cc1	.	21µM*	-4%	3%	.	?
COc1ccccc1C1Nc2cccc3cccc(c23)N1	-7%	21µM*	-20%	-30%	-24	15µM*
COc1cc(OC)c2ccc(=O)oc2c1C(CCN1CCCC(C)C1)c1ccc2c(c1)OCO2 (stereo not drawn)	2%	15µM*	-46%	?	0	10µM*
Cc1ncc(CO)c2c1Oc1nc(-c3ccccc3)nc(SCC(=O)N3CCOCC3)c1C2	2%	10µM*	-12%	?	-11	18µM*
O=C1CN(C(=O)Cc2ccc(F)cc2)C(c2ccccc2)c2cc(Br)ccc2N1 (stereo not drawn)	.	?	-35%	-4%	.	?
COc1ccc(C2CC(=O)c3ccccc3O2)cc1 (stereo not drawn)	4%	?	-6%	2%	-60*	?
CCCOc1ccc(C(=O)OCCN(CC)CC)cc1N	6%	-11%	-1%	-15%	26	-12%
O=C(CCNC(=O)N1CCn2c1nc1ccccc12)NCc1ccc(F)cc1	3%	14%	6%	-20%	-29	-11%
Cc1ccc(C)c(S(=O)(=O)N2CCCC2CNC(=O)C(=O)NC2CCCC2)c1 (stereo not drawn)	3%	-32%	4%	0%	1	-8%
CCNc1ncc2nc(-c3cccs3)c(=O)n(-c3ccc(OC)cc3)c2n1	.	?	.	.	.	-15%
SMILES	ASM inhibitor	DT40 TDP1 no CPT	HepG2 viability	TGFb SMAD3 inh	IL-1B inflam inh	TDP1 cell CPT
CCn1c(-c2ccc(C)cc2)n[nH]c1=S	5%	?	-5%	9%	13	21µM*
Cc1oc2ncn(CC(C)C)c(=O)c2c1C(=O)NCCCN1CCCCC1C (stereo not drawn)	.	-4%	-1%	-4%	.	-13%
CCC(C)[C@@H](N)C(=O)N/N=C/c1ccc2ncccc2c1 (stereo partly drawn)	4%	13µM*	-16%	-29%	13	4%
CSc1ccccc1C(=O)N1CCN(c2cccc(Cl)c2)CC1	2%	?	-47%	?	-7	?
CCC(=O)N1CCc2cc(CNC(=O)Nc3cc(OC)c(OC)c(OC)c3)ccc21	.	-17%	6%	33%	.	-17%
Cc1nnc(N2CCN(c3ccccc3F)CC2)c2c1nnn2Cc1ccc(F)cc1	.	?	-2%	-5%	.	?
O=S(=O)(c1ccc(F)cc1)N1CCN(c2nc(-c3ccccc3)nc3ccccc23)CC1	.	13µM*	10%	0%	.	?
COc1cc(Cl)c(C)cc1NC(=O)C1CCN(c2nc3ccccc3n3cccc23)CC1	.	16µM*	-29%	.	.	?
CCCNC(=O)c1cnn2c(C(F)F)cc(-c3ccccc3)nc12	.	21µM*	-29%	?	.	21µM*
CCOC(=O)c1ccc(NC(=O)NCCc2ccccc2OC)cc1	-1%	15µM*	-14%	-14%	-7	?
COc1cccc(NC(=O)Cn2c(=O)n(Cc3ccc4c(c3)OCO4)c(=O)c3oc4ccccc4c32)c1	.	-13%	-13%	?	.	-8%
COC(=O)c1cc(NC(=O)CN2C(=O)C(=O)N(C3CCCC3)C2=O)cc(C(=O)OC)c1	-6%	5%	-36%	?	8	-4%
COc1ccccc1N1CCN(C(=O)c2cnc(N3CCCCC3)c3ccccc23)CC1	.	3.7µM*	-26%	?	.	4.6µM*
Cc1cc2c(cc3c(SCc4ccccc4Cl)nnc(C)n32)o1	.	?	-6%	-9%	.	?
Cc1c(C)c2c(OCC(=O)N3CCC(C(N)=O)CC3)cc3c(c2oc1=O)CCC(C)(C)O3	120%	?	-1%	16%	-11	-26%
CCCCc1ccc(NC(=O)CSc2nc3ncccc3[nH]2)cc1	1%	1.2µM*	1%	0%	-6	2.6µM*
O=C(C(=O)N1CCN(c2cccc(Cl)c2)CC1)c1cn(CC(=O)N2CCOCC2)c2ccccc12	-1%	-3%	0%	-9%	?	-22%

Assay outcomes deposited in PubChem BioAssay by National Center for Advancing Translational Sciences (NCATS).
